Assay outcomes as filed in PubChem.
D2 antagonist: antagonists of human D2 dopamine receptor; HEK293 TREx D2 cells, calcium flux, dopamine EC80; inhibition, % at 10 µM; 340,000 tested, 2% active; AID 485344; in the data active means inhibition above about 30%; inactive means below that, where a call was filed; further: 0% is about no effect
Target sequence (P14416 whole entry, looked up): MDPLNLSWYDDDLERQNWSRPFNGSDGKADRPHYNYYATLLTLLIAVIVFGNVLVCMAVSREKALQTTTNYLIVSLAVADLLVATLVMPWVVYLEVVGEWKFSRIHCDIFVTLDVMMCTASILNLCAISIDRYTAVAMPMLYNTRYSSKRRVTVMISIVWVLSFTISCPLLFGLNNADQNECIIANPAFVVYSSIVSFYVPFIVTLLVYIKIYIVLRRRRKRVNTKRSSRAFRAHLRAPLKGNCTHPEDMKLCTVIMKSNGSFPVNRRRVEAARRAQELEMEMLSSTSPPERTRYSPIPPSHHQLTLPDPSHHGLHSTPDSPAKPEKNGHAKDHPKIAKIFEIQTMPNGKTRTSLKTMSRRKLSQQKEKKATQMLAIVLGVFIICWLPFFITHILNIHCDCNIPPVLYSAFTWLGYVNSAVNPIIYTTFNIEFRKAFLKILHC
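Compounds are added to dye-loaded, induced HEK293 T-REx cells coupled to calcium release via D2; after a 3 min kinetic read an EC80 dopamine stimulus is given and fluorescence is recorded for 3 more min.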
D2 ag-1: D2 dopamine receptor (human) agonism; AID 485358; HEK293 T-REx D2 cells, calcium flux agonist mode; 340,000 tested, 0.53% active; activation, % at 2 µM;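 active means activation over 3 SD above normal in the single-dose calcium agonist read, cut at about 30% in these data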; further: 0% is about no effect
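Agonism is scored from calcium flux in a force-coupled, inducible HEK293 cell line expressing D2, read kinetically for 180 s after compound addition against dopamine controls.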
D2 PAM-1: D2 dopamine receptor (human) potentiation | HEK293 T-REx D2, calcium flux, EC20 dopamine potentiation | potentiation, % at 10 µM | 340,000 tested, 0.34% active | AID 485347;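 active means potentiation over 3 SD above the plate norm, cut at about 30% in these data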; further: 0% is about no effect
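Tetracycline-induced HEK293 T-REx cells force-coupled to calcium signalling expressed D2; compounds were pin-added after a 10 s baseline, read kinetically 180 s, then an EC20 dopamine challenge followed with a further 180 s calcium read.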
D2 ag-2: human D2 receptor agonism in beta-arrestin assay. DiscoveRx PathHunter D2 beta-arrestin, luminescence, 90 min; 100% = 57 uM dopamine signal. activation, % (concentration not given with the values). 360,000 tested, 0.084% active. AID 624465; in the data active means activation above about 40%; inconclusive means between about 15% and that limit
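DiscoveRx PathHunter D2 beta-arrestin cells (2,100/well) attached overnight, then compound-stimulated 90 min at 37 C in HBSS/10 mM HEPES/0.1% Tween-20 buffer; beta-galactosidase complementation read by luminescence after 1 h at ambient temperature. Dopamine 57 uM final (EC100) as control.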
D2 PAM-2: positive allosteric modulators of human D2 dopamine receptor; P14416; DiscoveRx D2 beta-arrestin cells, luminescence, 90 min; 100% = 57 uM dopamine signal; potentiation, % (concentration not given with the values); 360,000 tested, 0.23% active; AID 624464; in the data active means potentiation above about 50%; inconclusive means mostly about 30% to 49%
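PathHunter beta-arrestin assay in DiscoveRx D2 cells. Compounds were added with an EC20 of dopamine (50 nM final) for 90 min at 37 deg C. Luminescence was read 1 h after detection reagent, with 57 uM dopamine as the EC100 control.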
Starred values were filed as active, the others as inactive; u = inconclusive; x = not tested or not shown. A selection: hits, their analogues and other compounds. The true share with any hit is near 2.4%.

SMILES	D2 antagonist	D2 ag-1	D2 PAM-1	D2 ag-2	D2 PAM-2
CN1/C(=C\C=C(/C#N)C(=O)Nc2ccccc2F)C(C)(C)c2ccccc21	4	62*	-5	-4	-3
COc1cccc(OCC(=O)O)c1	3	0	40*	0	3
CC(=O)NC1CC2CCCC(C1)N2Cc1ccc(C)cc1 (centres undefined)	54*	0	-26	-4	-67
COc1ccc(N2CCN(Cc3cc4c(cc3O)CCC4)CC2)cc1	30	0	0	0	-14
Cc1n[nH]c(C)c1Sc1ccccc1N	-7	0	-8	3	0
COc1ccc2c(c1)c1c(c(=O)n(-c3ccccc3C)c(=O)n1CC(=O)NCc1ccc(C)cc1)n2C	x	1	-4	x	x
Cc1nn(CCCC(=O)NCCc2ccc(Cl)cc2)c(=O)c2c1sc1ccccc12	x	0	-4	x	x
Cc1ccc(C(C)C)c(OCc2nc(-c3nonc3N)no2)c1	33*	-1	6	1	-6
CC(C)CN1CCN(Cc2ccc(C#CC(C)(C)O)cc2)CC1CCO (centres undefined)	33*	1	7	-3	-9
O=C(Nc1sc2c(c1C(=O)O)CCC2)c1ccco1	4	0	5	1	-1
CN(C)c1ccc(C(=O)N2CCCC(N3CCN(Cc4ccc5c(c4)OCO5)CC3)C2)cc1 (centres undefined)	32*	1	-23	-5	-44
C=CCNC(=O)c1cc(Cl)ccc1Cl	-15	0	33*	0	-4
Cc1ccc(S(=O)(=O)N(C)C)cc1NC(=O)Nc1ccccc1	84*	-3	-24	-1	-24
CCCCCn1c(=O)[nH]c2cc(C(=O)NCc3ccc(C)cc3)ccc2c1=O	x	0	-5	x	x
O=C(NCCc1ccccc1)c1cnc2sc(N3CCCCC3)nn2c1=O	x	0	-1	x	x
COc1cc(Nc2cc(C)nc3ncnn23)cc(OC)c1OC	32*	0	-22	1	0
CN=c1scc(-c2ccccc2F)n1/N=C/c1ccc[nH]1	1	0	-9	-4	-10
C/C(=N\NC(=O)c1nnn(-c2nonc2N)c1CN1CCCCC1)c1ccccc1O	30*	0	-4	-6	-6
COc1ccc(Cl)cc1NC(=O)C1CCN(C(=O)C2CC(=O)N(c3ccc(C)cc3)C2)CC1 (centres undefined)	37*	1	-10	-3	-2
COc1ccc(C)cc1NC(=O)NC1CCN(Cc2ccccc2)CC1	75*	1	-26	0	-20
CCN(CC)CCNC(=O)c1cc(Nc2ccc(OC)c(OC)c2)nc2ccccc12	43*	0	12	0	-23
COc1ccccc1CCNS(=O)(=O)c1cn(C)c(=O)n(C)c1=O	-13	0	-5	-7	-8
CC1=C(C(=O)Nc2ccc(Cl)cc2)C(c2cccs2)n2nc(SCc3cccc(C)c3)nc2N1 (centres undefined)	x	1	-4	x	x
Cc1ccc(N2CC(C(=O)OCc3ccc([N+](=O)[O-])cc3)CC2=O)cc1 (centres undefined)	-16	0	31*	-1	-2
CCOc1ccccc1C(=O)NC1CC2CCCC(C1)N2Cc1ccc(C)cc1 (centres undefined)	84*	-1	-22	-2	-19
SMILES	D2 antagonist	D2 ag-1	D2 PAM-1	D2 ag-2	D2 PAM-2
CN(C)CCNC(=O)CN1C(=O)COc2ccc(C(C)(C)C)cc21	36*	0	1	-3	-11
Cc1oc(-c2cccc(Cl)c2)nc1CSc1nc2c(c(=O)[nH]1)CCC2	8	-1	-1	-1	-7
Cn1c(CCC(N)=O)nnc1SCC(=O)Nc1ccccc1C(=O)NC1CC1	31*	1	-7	4	-6
CC1CN(S(=O)(=O)c2ccc(F)cc2)CN1C(=O)N1CCOCC1 (centres undefined)	4	-1	-9	-4	-8
CCCOc1cccc(C(=O)N(Cc2sccc2C)C2CCS(=O)(=O)C2)c1 (centres undefined)	x	2	1	x	x
Cc1ccccc1NC(=O)NCCCN1CCN(c2ccccc2F)CC1	x	x	-23	x	x
CC(C)(C)OC(=O)NCCc1onc(-c2cccc([N+](=O)[O-])c2)c1C(=O)O	x	x	x	-4	0
O=C(CN1C(=O)C2CCCCN2c2ccc(C(=O)N3CCCC3)cc21)NCc1ccccc1F (centres undefined)	x	-1	10	x	x
CCOc1ccc(C(C)=O)cc1CN1C(=O)c2ccccc2S1(=O)=O	34*	1	1	-2	-2
Cc1cc(=O)oc2c(C)c(OCC(=O)N3CCN(c4ccc(F)cc4)CC3)ccc12	-5	0	-6	4	2
O=C(NC1CCCCC1)c1ccc(-c2ccccc2[N+](=O)[O-])o1	59*	-1	-23	2	-18
COc1ccc(CCNC(=O)CN(C)S(=O)(=O)c2cccs2)cc1	32*	0	-11	-3	6
CSc1ccc(C#N)cc1NC(=O)c1ccccc1C	51*	1	-17	3	-3
CCN(CC)S(=O)(=O)c1cc(NC(=O)C(C)N2CCN(Cc3ccc4c(c3)OCO4)CC2)ccc1C (centres undefined)	84*	-1	-26	-5	-53
CC(=O)Nc1ccc(NC(=O)C(C)OC(=O)CCC2CCCC2)cc1 (centres undefined)	30*	1	-3	-3	6
Cn1nc(C(F)(F)F)c2cc(C(=O)Nc3ccc(F)cc3F)sc21	-5	0	11	3	-20
Cc1ccccc1C(=O)Nc1cccc(C(=O)OCc2cc(=O)n3c(C)csc3n2)c1	x	1	2	x	x
COc1ccccc1-c1cc(C(=O)NCc2ccc(Cl)cc2)no1	x	x	x	-2	-17
Cc1ccnc(NC(=O)c2cccc(NC(=O)CC3SC(N4CCCCC4)=NC3=O)c2)c1 (centres undefined)	13	-2	4	-6	-4
COC(=O)C1Cc2c([nH]c3ccccc23)C2(CCN(Cc3ccccc3)CC2)N1 (centres undefined)	75*	4	-32	-5	-12
CCOC(=O)CNC(=O)N1CCCN(S(=O)(=O)c2ccc3c(ccn3CC)c2)CC1	x	-1	-6	x	x
COc1cc(N)c(Cl)cc1C(=O)OCC(=O)N1CCc2ccccc21	-3	1	7	1	-3
c1ccc(N2CCN(c3nc4ccccc4n4nnnc34)CC2)cc1	-9	1	8	0	19
CC1CN(c2c3c(nc4ncnn24)CCCC3)CC(C)O1 (centres undefined)	-2	1	32*	-3	-22
COc1ccc(C(CNC(=O)c2ccc3c(c2)OCCO3)N(C)C)cc1 (centres undefined)	45*	2	x	-1	-15
CSc1cccc(CN2CCN(CCc3ccccc3)C(CCO)C2)c1 (centres undefined)	27	0	-30	-2	-42
